Experimental data taken from PubChem BioAssay (NCI).
The panel holds about 83,000 compounds, 20% with a hit somewhere; the sample as a whole holds those more often.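 Activity criterion: percent growth below 10, measured after cells in 96-well plates were exposed to a single compound concentration for 48 hours.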 Activity calls are given as the source filed them.

Key:
Assay in all cases: NCI-60 one-dose screen, 48 h (100 = growth as untreated, 0 = no growth, -100 = all killed)
Settings in all cases: 10 µM unless noted
[1] = tested on: DU-145 prostate
[2] = tested on: K-562 leukemia
[3] = tested on: MALME-3M melanoma
[4] = tested on: MDA-MB-231 breast
[5] = tested on: RXF 393 renal
[6] = tested on: SF-268 CNS
[7] = tested on: SF-295 CNS
[8] = tested on: SF-539 CNS
[9] = tested on: UACC-257 melanoma
[10] = tested on: M14 melanoma
[11] = tested on: HCT-15 colon
[12] = tested on: HT29 colon
[13] = tested on: SNB-75 CNS
[14] = tested on: SNB-19 CNS
[15] = tested on: U251 CNS
[16] = tested on: PC-3 prostate
[17] = tested on: SK-MEL-5 melanoma
[18] = tested on: UACC-62 melanoma
[19] = tested on: LOX IMVI melanoma
[20] = tested on: SK-MEL-28 melanoma

Measured: growth

CC(C)C1=NOC(=O)C1=Cc1cn(-c2ccco2)nc1-c1ccccc1
inactive: [1] 94.6% | [2] 62.1% | [3] 104% | [4] 92% | [5] 80.6% | [6] 90.5% | [7] 99.2% | [8] 99.9% | [9] 106% | [10] 85.6% | [11] 77.8% | [12] 86.3% | [13] 80.8% | [14] 89.8% | [15] 75.6% | [16] 78% | [17] 95.3% | [18] 87.6% | [19] 39.3% | [20] 99%

O=S(=O)(c1ccc(N/N=C\c2ccccc2Cl)cc1)c1ccc(N/N=C/c2ccccc2Cl)cc1
inactive: [1] 92.1% | [2] 86.1% | [3] 94.6% | [4] 81.6% | [5] 106% | [6] 67.8% | [7] 89.6% | [8] 89.7% | [9] 92.1% | [10] 84.7% | [11] 73.7% | [12] 79.2% | [13] 61.5% | [14] 90.4% | [15] 90.1% | [16] 54.7% | [17] 97.1% | [18] 73.2% | [19] 95.1% | [20] 94.2%

Cn1cc(-c2nnc(-c3cn(C)c4ncccc34)o2)c2ccccc21
active: [13] -18.3% | [17] 0.903%
inactive: [1] 60% | [2] 10.3% | [3] 19.3% | [4] 38.5% | [5] 10% | [6] 51.1% | [7] 13.1% | [8] 27.7% | [9] 73.6% | [10] 35.5% | [11] 17.9% | [12] 12.1% | [14] 42.3% | [15] 30.1% | [16] 39.8% | [18] 27.7% | [19] 48.6% | [20] 55.9%

O=S(=O)(NCCCNc1nccc(-c2c(-c3cccc(F)c3)nc3occn23)n1)c1cccc2ccccc12
inactive: [1] 41.4% | [3] 31.1% | [5] 47.9% | [6] 36.6% | [7] 52.8% | [8] 61.8% | [9] 58.3% | [10] 31.8% | [11] 29.2% | [13] 62.5% | [14] 64.7% | [15] 49.8% | [16] 18.1% | [17] 27% | [18] 31.5% | [19] 35.3% | [20] 64.9%
active: [2] 4.01% | [4] -0.0227% | [12] 5.59%

O=C1/C(=C\c2cn(CC(O)CN3CCCCC3)c3ccccc23)c2ccccc2N1c1c(Cl)cccc1Cl (stereo not given)
active: [1] -99.8% | [2] -35.6% | [3] -65.9% | [4] -81.6% | [5] -87.6% | [6] -76.8% | [7] -82.7% | [8] -82.4% | [9] -98.1% | [10] -81.1% | [11] -72.8% | [12] -85% | [13] -98.6% | [14] -71.2% | [15] -93.8% | [16] -88.7% | [17] -100% | [18] -84% | [19] -85.1% | [20] -94.4%

CCn1cc(-c2cc(-c3ccc(Cl)cc3)nc(N)n2)c(-c2ccc(Br)cc2)n1
inactive: [1] 99.4% | [2] 77.4% | [3] 93.8% | [4] 60.6% | [5] 94.8% | [6] 94.8% | [7] 84.3% | [8] 87.3% | [9] 73.5% | [10] 74.5% | [11] 64.9% | [12] 55.8% | [13] 82.4% | [14] 88.7% | [15] 87% | [16] 47% | [17] 90.8% | [18] 60.7% | [19] 88.5% | [20] 61.3%

O=C1NC(=O)c2cc([N+](=O)[O-])cc3cccc1c23
inactive: [1] 106% | [2] 131% | [3] 107% | [4] 100% | [5] 98.2% | [6] 98% | [7] 114% | [8] 105% | [9] 76.7% | [10] 93.3% | [11] 95.2% | [12] 102% | [13] 90.2% | [14] 100% | [15] 82.3% | [16] 78.8% | [17] 101% | [18] 87% | [19] 81.5% | [20] 108%

COc1cc(C)cc2oc3oc(=N)c(C(=O)c4ccccc4)cc3c(=O)c12
inactive: [1] 111% | [2] 97.5% | [3] 91.8% | [4] 98.2% | [5] 108% | [6] 94.4% | [7] 106% | [8] 96.4% | [9] 111% | [10] 99.7% | [11] 103% | [12] 108% | [13] 86.2% | [14] 99.4% | [15] 107% | [16] 103% | [17] 96.8% | [18] 93.5% | [19] 95.6% | [20] 98%

Cc1cc(C)c(O)c(CNCCCCCCNCc2cc(C)cc(C)c2O)c1
inactive: [6] 23.9% | [16] 34.7%
active: [1] 7.45% | [2] -63% | [3] -81.9% | [4] -44% | [5] -2.77% | [7] -83.6% | [8] -85.3% | [9] -80.6% | [10] -79.9% | [11] -53.2% | [12] -6.14% | [13] -23.7% | [14] -46.1% | [15] -59.2% | [17] -91.8% | [18] -68.9% | [19] -85% | [20] -82.6%

C/C=C/C1OC23CCCCC2C(C#N)(C(=N)O3)C1(C#N)C#N (stereo not given)
inactive: [1] 95.1% | [2] 94.7% | [3] 99% | [4] 110% | [5] 116% | [6] 97.6% | [7] 110% | [8] 98.2% | [9] 93.3% | [10] 92.8% | [11] 85% | [12] 109% | [13] 85.9% | [14] 101% | [15] 102% | [16] 98.1% | [17] 99.1% | [18] 87% | [19] 81.9% | [20] 109%

COc1ccc(C2NC(=O)C(C#N)c3c2sc2c(F)cccc32)cc1 (stereo not given)
inactive: [1] 67.8% | [2] 14.1% | [3] 47.2% | [4] 71.2% | [5] 55.9% | [6] 62% | [7] 30.5% | [8] 39.5% | [9] 63.9% | [10] 33.3% | [11] 33.6% | [12] 50.5% | [13] 13.6% | [14] 42.7% | [15] 47.3% | [16] 52.4% | [17] 60.6% | [18] 36.4% | [19] 45.6% | [20] 52.6%

Cc1cc(C)c(S(=O)(=O)/N=c2/n(-c3ccccc3)nc3n2CCN3C2=NCCN2)c(C)c1
inactive: [1] 98% | [2] 38.9% | [3] 50.7% | [4] 67.7% | [5] 54.9% | [6] 81.4% | [7] 95.8% | [8] 88.8% | [9] 92% | [10] 98.9% | [11] 90.1% | [12] 58% | [13] 74.3% | [14] 91.5% | [15] 76.4% | [16] 69.5% | [17] 60.4% | [18] 88.8% | [19] 73.3% | [20] 82.3%

CCCN1CC(c2ccc(OC)c(OC)c2)=C(c2cn(C(=O)OCC)c3ccccc23)C1=O
active: [5] -0.611% | [13] -14.1%
inactive: [1] 71.9% | [2] 13.3% | [3] 51.6% | [4] 43.3% | [6] 58.2% | [7] 32.4% | [8] 28.1% | [9] 90.1% | [10] 70.4% | [11] 25.9% | [12] 14.5% | [14] 50.3% | [15] 46.7% | [16] 32.4% | [17] 22.9% | [18] 18.3% | [19] 49.6% | [20] 73.1%

CCCCC(CC)COC(=O)C[N+](C)(C)CCOC(c1ccccc1)c1ccccc1 (stereo not given)
active: [5] -4.09% | [9] 2.69% | [17] -79.8% | [18] -20.1% | [19] 1.39%
inactive: [1] 85.1% | [2] 14.6% | [3] 30.8% | [4] 29.3% | [6] 49% | [7] 74.4% | [8] 69.7% | [10] 20.3% | [11] 96.2% | [12] 28.3% | [13] 10.8% | [14] 40.7% | [15] 30.8% | [16] 19.5% | [20] 11.1%
